Consider four molecules from PubChem BioAssay.

Molecules are shown by their SMILES. Calls of active or inactive are those of the source. Unless noted, no rule for the calls is given here.

Test [1] deals with Wnt5a (protein binding on small-molecule microarray). The experiment in a line: Wnt5a binders on small-molecule microarray, primary screen, biophysical, 635/667 nm fluorescence (AID 1142).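 Also: fluorescence read at 667 nm with signal to noise per printed feature.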 The settings on record: 635 nm fluorescence, higher = more signal.
A short description of test [2]: cell viability in Huh7 cells, primary screen, cytotoxicity control for HCV replication inhibitor project, CellTiter-Glo luminescence, basal, 48 h (AID 1143).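 Also: Huh7 hepatoma cells carrying a hepatitis C replication reporter with no stimulus; test concentration not given here.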 The settings on record: Huh7 HCV replicon, higher = more signal, called active from +8 up or from −8 down.
Test [3] is described as follows: P. aeruginosa biofilm formation inhibitors, primary screen, PAO1 strain, BacTiter-Glo luminescence, LB-PBS (AID 1144). The settings on record: 12 h, higher = more signal.
Test [4] is described as follows: CREB reporter modulators without forskolin, primary screen, cell-based, PC12, CRE-LacZ reporter, unstimulated (AID 1145). To be noted: no forskolin, luminescence, 4.5 h, higher = more signal, called active from +8 up or from −8 down.
Test [5] in a line: CREB reporter modulators under forskolin, primary screen, cell-based, PC12, CRE-LacZ reporter, forskolin-stimulated (AID 1146).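 Also: PC12 cells with 6xCRE LacZ reporter stimulated by forskolin 10 µM; beta-galactosidase reporter signal reflecting CREB driven transcription.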 The settings on record: luminescence, 4.5 h, higher = more signal, called active from +8 up or from −8 down.
Test [6] concerns the target Streptavidin (Streptomyces avidinii) (UniProt P22629). The experiment in a line: streptavidin binders on small-molecule microarray, primary screen, artefact control for SMM compound annotation, biophysical, 635/667 nm fluorescence (AID 1147).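 Also: signal reflects streptavidin binding to arrayed compounds as a control protein.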 The settings on record: streptavidin binding, higher = more signal.
Test [7] can be described thus: small-molecule binders of probe aInhba, primary screen, biochemical, small-molecule microarray, 635/667 nm fluorescence (AID 1148).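 Also: score merges 667nm spot fluorescence with signal-to-noise for antibody binding to printed compounds.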 To be noted: higher = more signal.
The target in test [8] is Torsin-1A (Homo sapiens) (UniProt O14656). In words: torsin A binders from cell lysate, primary screen, small-molecule microarray, wild-type, 635/667 nm (AID 1149). To be noted: COS7 hTOR1A-WT lysate, 635 nm fluorescence, higher = more signal.
The target is the same in test [9]. In words: small-molecule binders of mutant TOR1A in lysate, primary screen, cell lysate, small-molecule microarray, COS7 lysate, 635/667 nm fluorescence (AID 1150).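 Also: score pools 667 nm emission and signal to noise measuring lysate protein binding.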 To be noted: COS7 hTOR1A mutant lysate, 635 nm fluorescence, higher = more signal.
The subject of test [10] is Sonic hedgehog protein (Shh). The experiment in a line: small-molecule binders of Shh protein, primary screen, biochemical, small-molecule microarray, 635/667 nm fluorescence (AID 1151).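 Also: Shh protein binding to compounds spotted on small-molecule microarray slides; score combines spot fluorescence intensity with signal-to-noise across triplicate slides.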 The settings on record: small-molecule microarray binding, 635 nm fluorescence; higher = more signal.
Test [11] in a line: E. coli DRC41 culture turbidity changes, primary screen, E. coli filamentation inducer project, strain DRC41, OD650, 48 h (AID 1152).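 Also: E. coli MC1000 strain DRC41 lacking acrAB efflux pump and sulA.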 To be noted: E. coli DRC41 (acrAB sulA), higher = more signal, called active from +8 up or from −8 down.
Test [12] can be described thus: small-molecule binders of probe aLefty1, primary screen, biochemical, small-molecule microarray, 635/667 nm fluorescence (AID 1153).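 Also: score merges spot fluorescence with signal-to-noise ratio from the scanned slide images.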 To be noted: higher = more signal.
Test [13] is described as follows: PSAC antagonists in infected red cells, primary screen, cell-based, P. falciparum Indochina, OD700, 1 h (AID 1154). To be noted: P. falciparum Indochina infected RBC osmotic lysis, higher = more signal, called active from +8 up or from −8 down.
Test [14] can be described thus: PSAC antagonists in infected red cells, primary screen, cell-based, P. falciparum Indochina, OD700, 2 h (AID 1155).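 Also: lysis reports solute entry through the parasite surface anion channel PSAC; channel blockers reduce lysis of infected cells.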 The settings on record: P. falciparum Indochina infected erythrocytes, osmotic lysis OD700; higher = more signal, called active from +8 up or from −8 down.
Test [15] in a line: osmotic lysis modulators in infected erythrocytes, primary screen, PSAC antagonist project, cell-based, P. falciparum Indochina, OD700, 3 h (AID 1156). The settings on record: higher = more signal, called active from +8 up or from −8 down.
A short description of test [16]: PSAC antagonists in infected red cells, primary screen, cell-based, P. falciparum Indochina, OD700, 18 h (AID 1157). The settings on record: P. falciparum Indochina infected erythrocytes, osmotic lysis OD700, 18 h; higher = more signal, called active from +8 up or from −8 down.
Test [17] in a line: modulators of S6 phosphorylation in cells, primary screen, cell-based, A549, cytoblot, luminescence, serum-stimulated (AID 1158).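 Also: serum-stimulated A549 lung adenocarcinoma cells; signal is phosphorylated S6 detected by cytoblot immunostaining with HRP secondary.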 The settings on record: A549 phospho-S6 cytoblot, 5 h, higher = more signal.
Test [18] deals with NADPH oxidase 2 (Homo sapiens) (UniProt P04839). The experiment in a line: NOX2-dependent H2O2 signal modulators, primary screen, NOX inhibitor project, cell-based, HEK293-NOX2, PMA-stimulated, Amplex Red fluorescence (AID 1159). Also: test concentration not given here. To be noted: 45 min, higher = more signal, called active from +8 up or from −8 down.
Test [19] deals with NADPH oxidase 4 (Homo sapiens) (UniProt Q9NPH5). The experiment in a line: NOX4-dependent H2O2 signal modulators, primary screen, NOX inhibitor project, cell-based, HEK293-NOX4, tetracycline-induced, Amplex Red fluorescence (AID 1160). To be noted: 45 min, higher = more signal, called active from +8 up or from −8 down.
Test [20] has as its target NADPH oxidase 5 (Homo sapiens) (UniProt Q96PH1). The experiment in a line: NOX5-dependent H2O2 signal modulators, primary screen, NOX inhibitor project, cell-based, HEK293-NOX5, Amplex Red fluorescence (AID 1161). The settings on record: HEK293-NOX5, ionomycin, 45 min, higher = more signal.

Sequence of Torsin-1A (Homo sapiens) (O14656 whole entry, looked up): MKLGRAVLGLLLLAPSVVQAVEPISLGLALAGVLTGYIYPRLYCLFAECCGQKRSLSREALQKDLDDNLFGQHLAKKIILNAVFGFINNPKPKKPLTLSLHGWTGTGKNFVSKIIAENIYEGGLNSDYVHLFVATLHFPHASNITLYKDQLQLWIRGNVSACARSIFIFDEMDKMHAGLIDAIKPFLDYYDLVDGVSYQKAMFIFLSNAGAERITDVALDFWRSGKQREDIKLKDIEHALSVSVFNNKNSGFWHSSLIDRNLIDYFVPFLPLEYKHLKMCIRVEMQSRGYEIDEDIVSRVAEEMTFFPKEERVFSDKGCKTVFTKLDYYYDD
Sequence of Streptavidin (Streptomyces avidinii) (P22629 whole entry, looked up): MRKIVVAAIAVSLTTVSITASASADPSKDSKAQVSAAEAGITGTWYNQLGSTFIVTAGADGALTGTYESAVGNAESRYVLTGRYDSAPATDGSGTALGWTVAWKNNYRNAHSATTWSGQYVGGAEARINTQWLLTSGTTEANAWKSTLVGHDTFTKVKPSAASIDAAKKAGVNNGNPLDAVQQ
Sequence of NADPH oxidase 5 (Homo sapiens) (Q96PH1 whole entry, looked up): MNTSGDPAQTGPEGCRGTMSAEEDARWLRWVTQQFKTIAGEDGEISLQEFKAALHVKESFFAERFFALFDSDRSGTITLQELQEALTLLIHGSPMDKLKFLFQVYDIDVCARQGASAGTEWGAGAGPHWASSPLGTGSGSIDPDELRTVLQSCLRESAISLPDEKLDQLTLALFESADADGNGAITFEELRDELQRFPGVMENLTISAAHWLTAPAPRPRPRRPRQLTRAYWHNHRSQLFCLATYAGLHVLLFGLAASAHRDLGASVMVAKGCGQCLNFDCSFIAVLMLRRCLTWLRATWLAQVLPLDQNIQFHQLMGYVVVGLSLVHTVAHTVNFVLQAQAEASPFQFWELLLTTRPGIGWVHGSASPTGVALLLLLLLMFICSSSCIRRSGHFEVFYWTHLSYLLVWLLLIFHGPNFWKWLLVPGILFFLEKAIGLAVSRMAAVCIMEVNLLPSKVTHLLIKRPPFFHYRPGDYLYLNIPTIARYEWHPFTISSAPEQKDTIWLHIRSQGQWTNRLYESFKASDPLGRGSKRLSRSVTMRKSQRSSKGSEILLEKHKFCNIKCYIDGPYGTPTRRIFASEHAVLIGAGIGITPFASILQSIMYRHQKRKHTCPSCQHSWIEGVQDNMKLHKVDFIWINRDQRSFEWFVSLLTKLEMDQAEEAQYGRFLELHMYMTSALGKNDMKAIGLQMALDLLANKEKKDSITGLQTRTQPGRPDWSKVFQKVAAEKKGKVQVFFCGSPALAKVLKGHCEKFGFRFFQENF
Sequence of NADPH oxidase 2 (Homo sapiens) (P04839 whole entry, looked up): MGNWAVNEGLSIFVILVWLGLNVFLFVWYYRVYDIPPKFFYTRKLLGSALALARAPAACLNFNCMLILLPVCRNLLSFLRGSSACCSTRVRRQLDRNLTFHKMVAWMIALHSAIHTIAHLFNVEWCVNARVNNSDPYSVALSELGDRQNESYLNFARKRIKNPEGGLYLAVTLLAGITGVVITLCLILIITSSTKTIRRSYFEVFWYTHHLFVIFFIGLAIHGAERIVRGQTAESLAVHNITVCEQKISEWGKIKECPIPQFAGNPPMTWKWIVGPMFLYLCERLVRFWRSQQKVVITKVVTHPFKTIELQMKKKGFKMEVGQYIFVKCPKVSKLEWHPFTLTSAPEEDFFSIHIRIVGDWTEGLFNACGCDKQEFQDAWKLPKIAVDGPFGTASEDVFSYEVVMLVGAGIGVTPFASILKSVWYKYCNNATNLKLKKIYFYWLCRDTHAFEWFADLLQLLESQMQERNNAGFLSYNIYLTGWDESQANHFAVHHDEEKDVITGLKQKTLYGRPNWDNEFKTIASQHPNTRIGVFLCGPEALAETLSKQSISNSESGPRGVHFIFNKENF
Sequence of NADPH oxidase 4 (Homo sapiens) (Q9NPH5 whole entry, looked up): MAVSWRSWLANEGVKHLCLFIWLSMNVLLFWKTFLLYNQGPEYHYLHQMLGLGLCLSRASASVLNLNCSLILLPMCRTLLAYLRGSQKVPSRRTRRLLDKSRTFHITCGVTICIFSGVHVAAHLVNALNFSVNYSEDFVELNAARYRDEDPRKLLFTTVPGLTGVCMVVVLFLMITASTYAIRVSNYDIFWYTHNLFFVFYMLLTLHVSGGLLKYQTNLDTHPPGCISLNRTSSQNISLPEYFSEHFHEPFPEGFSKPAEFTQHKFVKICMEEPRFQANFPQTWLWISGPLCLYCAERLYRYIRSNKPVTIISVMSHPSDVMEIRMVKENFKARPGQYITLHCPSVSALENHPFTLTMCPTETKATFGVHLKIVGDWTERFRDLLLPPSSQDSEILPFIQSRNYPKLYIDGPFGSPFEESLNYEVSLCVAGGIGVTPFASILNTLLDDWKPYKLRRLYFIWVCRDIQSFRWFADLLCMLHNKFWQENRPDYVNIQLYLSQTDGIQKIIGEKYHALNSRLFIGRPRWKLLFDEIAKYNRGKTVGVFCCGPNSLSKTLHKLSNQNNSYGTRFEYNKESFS

`CCC1=NOC(CCC2CC(OC(=O)NCc3cccc4c3OCO4)CC3(CCCC(COC(=O)NCCc4ccc(Cl)cc4)O3)O2)C1` (stereo not given): the composite z-score was -0.165 in [1]; -0.136 in test [6]; -0.0963 in test [7]; 0.217 with Torsin-1A (Homo sapiens) [8]; 0.672 with Torsin-1A (Homo sapiens) [9]; 0.358 in [10]. This molecule yielded a composite z-score in test [12] of -0.103. Besides, the z-score in test [2] is -0.379 (inactive); in test [3], 0.612 (inactive); in test [4] it was -0.0755 (inactive); in test [5], -0.51 (inactive); in test [11], 0.13 (inactive); in test [13] it was 0.78 (inactive). In addition, the z-score was -0.172 (inactive) in test [14]; -0.747 (inactive) in test [15]; -0.268 (inactive) in [16]; -0.695 in test [17]; 1.28 (inactive) in [18]; 0.891 (inactive) in test [19]. In [20], this molecule returned a z-score of 0.984.
`CCOC(=O)CCN1C(=O)[C@H]2[C@H]3[C@H](O)[C@H](O)CC(=NNC(=O)OCC)[C@H]3CC[C@H]2C1=O`: the composite z-score in [1] is -0.034; in test [6], -0.58; in test [7] it was -0.24; with Torsin-1A (Homo sapiens) [8], 0.0668; with Torsin-1A (Homo sapiens) [9], 0.204; in test [10], 1.1. In test [12], this molecule had a composite z-score of -0.0611. Also, the z-score in test [2] is -1.63 (inactive); in test [3], 1.25 (inactive); in [4], -0.202 (inactive); in [5], 0.531 (inactive); in [11] it was -0.793 (inactive); in test [13] it was 3.88 (inactive). Further, the z-score in test [14] is 0.635 (inactive); in test [15], 1 (inactive); in test [16], 1.07 (inactive); in test [17], -0.242; in test [18] it was 0.415 (inactive); in test [19] it was -0.702 (inactive). This molecule had a z-score in test [20] of -4.72.
In the case of `COc1ccc(O[C@H]2C=C[C@@H](c3ccccc3)O[C@@H]2CO)cc1`, the composite z-score in test [1] was 0.0263; in [6] it was 0.145; in test [7] it was -0.0412; with Torsin-1A (Homo sapiens) [8] it was 0.139; with Torsin-1A (Homo sapiens) [9] it was 0.153; in test [10], 0.507. In test [12], this molecule came in with a composite z-score of -0.0501. The z-score in test [2] was -1.12 (inactive); in test [3] it was 0.584 (inactive); in test [4], -0.617 (inactive); in [5], -0.265 (inactive); in [11] it was 0.0426 (inactive); in test [13], 2.91 (inactive). The z-score in test [14] is 1.29 (inactive); in test [15], -0.0071 (inactive); in [16], 0.64 (inactive); in [17], -0.781; in [18], -0.242 (inactive); in test [19], -0.634 (inactive). In test [20], this molecule showed a z-score of -2.07.
As to `COC(=O)CC=C[C@@H](C)[C@@H](C=NOC[C@@H](C)[C@H](OCc1ccccc1)C(C)C)NS(=O)(=O)c1ccc(C)cc1`, the composite z-score was -0.122 in [1]; -0.784 in test [6]; -0.29 in test [7]; 0.331 with Torsin-1A (Homo sapiens) [8]; 0.0147 with Torsin-1A (Homo sapiens) [9]; 0.587 in test [10]. The molecule further gave a composite z-score in test [12] of -0.0011. Also, the z-score in test [2] was -0.7 (inactive); in test [3] it was 0.904 (inactive); in test [4] it was 2.87 (inactive); in test [5], 0.447 (inactive); in test [11], -0.795 (inactive); in test [13], 2.91 (inactive). The z-score was 0.988 (inactive) in test [14]; 1.2 (inactive) in [15]; 0.808 (inactive) in test [16]; -0.222 in test [17]; 0.787 (inactive) in test [18]; -0.183 (inactive) in test [19]. This molecule also yielded a z-score in [20] of -1.19.
